Screening data as filed in PubChem.
An excerpt weighted towards active compounds, which were near 1.5% of everything screened.
TCR activator: Activators of T cell receptors: qHTS campaign; primary human leukocytes, anti-CD3, IL-2 HTRF, 48 h; Potency, µM (titrated, usually from 9.22 µM), hits mostly activators; 330,000 tested, under 10 active
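Compounds are tested in HTS on primary human leukocytes co-incubated with a-CD3 beads for 48 hr. IL-2 output is measured by time-resolved FRET.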
BRCA1 expr act: qHTS Assay to Identify Small Molecule Activators of BRCA1 Expression; MCF7-BRCA1-FFLuc reporter, luminescence, 48 h; response scale: scaled: vehicle 0%, 10 µM genistein 100%; Potency, µM (top dose mostly 46.1 µM), hits mostly activators; 380,000 tested, 1.1% active; note: nearly all actives have a fitted effect of over 80% in size
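MCF7-BRCA1-FFLuc cells, 2000/well in phenol-red-free MEM, attached 2 h then treated 48 h at 37 C. Luciferase luminescence read 15 min after reagent; normalized to genistein maximum activation (10microM) and DMSO, concentration-response fitted.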
PINK1 modulator: A Quantitative High throughput Screen to Identify Chemical Modulators of PINK1 Expression. 410,000 tested, 0.2% active. PINK1 immunofluorescence, high-content cytometry, 24 h. Potency, µM (series often up to 76.6 µM), actives largely listed as activators; active = well fitted activation curve with a large enough effect; inconclusive = small, poorly fitted or top-dose-only effect; cell line not stated here; note: nearly all actives have a fitted effect of over 65% in size
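A stable cell line was treated with compounds at 5 concentrations for 24 hours, with CCCP as control. PINK1 levels and mitochondrial localization were measured by immunofluorescence with mitochondrial, cell and nuclear markers after fixation, read by laser-scanning cytometry.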
pAkt inh: HTS Assay for Inhibitors of Akt Phophorylation: Primary Screen; Neuro2A IGF-stimulated pAkt S473 HTRF, 20 min; stronger effect = lower value; activity change, % for hits at 50 µM; 360,000 tested, 0.32% active; in the data active = activity change below about -80%; inconclusive = mostly about -51% to -80%
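Neuro2A cells (4,500/well, DMEM with 0.5% FBS) were treated with compound at a single 50 µM final concentration, stimulated with 6 nM IGF for 20 min at 37 °C, and lysed. Phospho-Akt Ser473 was read by HTRF as 665/615 ratio ×10^4.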
Large screens that a line does not name were inactive. Unless noted, calls come from the whole dose curve; as a rule, active = well fitted curve in the direction sought with a large enough effect; inconclusive = small, poorly fitted or top-dose-only effect, or another doubt; inactive = no such curve, though single readings can be large; an effect the other way counts as inactive or inconclusive.

CC(C)C(NC(=O)OC(C)(C)C)C(=O)N1CCCC1C(=O)NC(Cc1ccccc1)C(N)=O (centres undefined)	pAkt inh -111.6%
CC(C)c1ccccc1Oc1c(C(F)(F)F)oc2c(CN3CCN(C)CC3)c(O)ccc2c1=O	none (no result: TCR activator, BRCA1 expr act, pAkt inh)
COc1ccccc1CN1CCC(n2cc(C(=O)N3CCCCC3)nn2)CC1	none (no result: TCR activator, BRCA1 expr act, pAkt inh)
Cn1cc(CCNC(=O)c2ccc3nc(Cc4ccccc4F)oc3c2)cn1	BRCA1 expr act 2.5µM
O=C(CSc1cccc[n+]1[O-])Nc1cc2c(cc1Cl)C(=O)c1ccccc1C2=O	BRCA1 expr act 10µM
N/C(=N\OC(=O)c1cccc(F)c1)c1cccc([N+](=O)[O-])c1	BRCA1 expr act 13µM
O=C(NCCc1ccccn1)C1CC12CCN(C(=O)c1ccc(F)cc1Cl)CC2 (centres undefined)	none (no result: TCR activator, BRCA1 expr act, pAkt inh)
Cc1ccc(NC(=O)c2ccc(C(C)(C)C)cc2)cc1[N+](=O)[O-]	BRCA1 expr act 8.9µM
COc1cc(/C=N\n2nnnc2N)ccc1OCc1ccc(F)cc1	none
CN(C)S(=O)(=O)c1cccc(N=C2NN=C(c3ccccc3)CS2)c1	PINK1 modulator 32µM
Cc1nnc(NC(=O)c2ccc3c(c2)OCO3)s1	BRCA1 expr act 5.6µM
C=CCN1C(=O)C(O)(CC(=O)c2ccccc2)c2ccccc21 (centres undefined)	pAkt inh -109%
Oc1ccc(/C=C/c2cnccn2)cc1	BRCA1 expr act 13µM
Cc1nc(N2CCOCC2)[nH]c(=O)c1CCC(C)C	none
Cc1cc(/C=C2/C(=O)N(C)C(=S)N2C)c(C)n1C1CC1	BRCA1 expr act 11µM
Cc1ccnc(NCc2cc(C)ccc2O)c1	none (no result: TCR activator)
CCOc1cc(S(=O)(=O)NCc2ccc(OC)cc2)c(OCC)cc1-n1cnnn1	PINK1 modulator 5.6µM, pAkt inh -92% (no result: TCR activator)
COC(c1ccccc1)c1nnc(CCC(=O)N(C)CCOc2ccccc2)o1 (centres undefined)	BRCA1 expr act inconclusive
CC1CCCCN1C(=O)CSc1nnc(-c2ccco2)o1 (centres undefined)	BRCA1 expr act 3.2µM
COc1cc(=O)n2c(c1C(=O)NC(C)c1ccco1)CCN(Cc1ccc3nsnc3c1)CC2 (centres undefined)	none (no result: TCR activator, BRCA1 expr act, pAkt inh)
CCSc1ncc(Cl)c(C(=O)Nc2sc3c(c2C(=O)NCc2cccnc2)CCCC3)n1	PINK1 modulator 11µM
O=C(OCCF)N1CCN(/[N+]([O-])=N/Oc2ccc([N+](=O)[O-])cc2[N+](=O)[O-])CC1	none (no result: TCR activator, pAkt inh)
O=C(Nc1nccs1)c1ccc(COc2ccccc2)o1	BRCA1 expr act 5.6µM
O=[N+]([O-])c1ccc2nc(-c3ccc(Cl)cc3)n(OCc3ccccc3)c2c1	BRCA1 expr act inconclusive
COc1ccc(C2=NNC(=Nc3cc(S(=O)(=O)N(C)C)ccc3C)SC2)c(OC)c1	PINK1 modulator 2.8µM
COc1ccc(-c2coc3cc(OC(C)=O)ccc3c2=S)cc1	BRCA1 expr act inconclusive, PINK1 modulator 18µM
O=C(N/N=C/c1cccs1)c1[nH]ncc1Br	BRCA1 expr act 3.2µM
COc1cc2nc(N3CCCN(C)CC3)nc(NC3CCNCC3)c2cc1OC	none (no result: TCR activator, pAkt inh)
CCN(CC)CCN1C(=O)C(O)=C(C(=O)c2ccco2)C1c1ccccn1 (centres undefined)	none
COCc1ccc(CN2CCOc3ccc(C4=CCCCC4)cc3C2)o1	none (no result: TCR activator, BRCA1 expr act, pAkt inh)
Nc1nonc1-c1noc(N2CCCCC2)n1	BRCA1 expr act 10µM
Cc1nn(-c2ccccc2)c(C)c1/C=N/NC(=O)CSc1nnc(SCc2ccccc2Cl)s1	BRCA1 expr act 12.6µM
CCCCCCCCCC[n+]1cccc2c3ccccc3ccc21	PINK1 modulator inconclusive
O=C(NCC1CC1)Nc1ccc(Cl)cc1	BRCA1 expr act 10µM
N/C(=N\OC(=O)c1ccco1)c1ccccc1	BRCA1 expr act 5.6µM
Cc1cccc(CNC(=O)c2ccc(NC(=O)N3CCSc4ccccc43)cc2)c1	none (no result: TCR activator, BRCA1 expr act, pAkt inh)
CN(C(=O)CSc1nnc(-c2ccccc2F)o1)c1ccccc1	BRCA1 expr act 11µM
OC1(c2cccnc2)CCN(Cc2ccc3c(c2)CN(Cc2cccc(F)c2F)CCO3)CC1	none (no result: TCR activator, BRCA1 expr act, pAkt inh)
Cc1cccc(CNC(=O)c2ccc3nc(Cc4ccccc4F)oc3c2)n1	BRCA1 expr act 13µM
Brc1ccccc1OCCCn1cnc2ccccc21	BRCA1 expr act 11µM
CCc1nnc(NC(=O)c2ccc3ccccc3n2)s1	none
Cc1ccc(SCc2ccc(C(=O)Nc3nccs3)o2)cc1	BRCA1 expr act inconclusive
C1NNCC12CNNC2	none (no result: TCR activator, pAkt inh)
COc1cccc(N2CCN(CC(=O)Nc3nc4c(s3)CC(C)CC4)CC2)c1 (centres undefined)	pAkt inh -89% (no result: TCR activator)
CCN(CCCNC(=O)CSc1cc(=O)n(CC)c2ccccc12)c1ccccc1	none (no result: TCR activator, BRCA1 expr act, pAkt inh)
O=C(NCc1cccs1)Nc1ccc(Cl)cc1	BRCA1 expr act 10µM
Cc1nc2ccc(NC(=O)Cc3cccs3)cc2s1	BRCA1 expr act 3.55µM
Cc1snc(SCC(=O)c2ccc(F)cc2)c1C#N	BRCA1 expr act 8.91µM
CCOC(=O)c1cnc2c(OC)cccc2c1N1CCN(c2ccccc2OC)CC1	none
CCc1cc2cccc(C)c2nc1SCC(=O)Nc1nonc1C	none
N#C/C(=C(/O)COC(=O)CCCNC(=O)c1ccc(Cl)cc1)c1nc2ccccc2[nH]1	pAkt inh -102%
CCSc1nnc(NC(=O)c2ccc3ccccc3n2)s1	pAkt inh -95%
C=C1C=C(C)n2ncc(C(=O)Nc3cccc4cnccc34)c2N1	none (no result: TCR activator, pAkt inh)
CCC[N+](C)(C)c1ccc(/C=C/c2ccnc3ccccc23)cc1	PINK1 modulator 3.16µM (no result: TCR activator, pAkt inh)
Cc1nc(Nc2ccccc2)sc1C(=O)c1ccccc1	BRCA1 expr act 10µM
Cc1cccc(-c2cnc(C)nc2C2CCCN(C(=O)c3cccc(Cn4cccn4)c3)C2)c1 (centres undefined)	none (no result: TCR activator, BRCA1 expr act, pAkt inh)
O=C(Nc1nccs1)c1ccc(CSc2ccccc2)o1	BRCA1 expr act 2.8µM
COc1ccc(NC(=O)CCS(=O)(=O)c2cccc3nonc23)c(OC)c1	pAkt inh -113%
CC(C)(O)C#Cc1ccc(C(=O)NCCN2Cc3ccccc3OC(c3ccccc3F)C2)o1 (centres undefined)	none (no result: TCR activator, BRCA1 expr act, pAkt inh)
Cn1c(C(=O)NCC2CCCO2)cc2oc3ccccc3c21 (centres undefined)	BRCA1 expr act 3.5µM (no result: pAkt inh)
Cc1ccc(O)c(CNc2ccccn2)c1	BRCA1 expr act 15.8µM
Cc1cccc(CNC(=O)c2c3n(c(C)cc2=O)-c2ccccc2SC(c2sccc2C)C3)n1 (centres undefined)	none (no result: TCR activator, BRCA1 expr act, pAkt inh)
Cc1nnc(SCc2cccc(CSc3nnc(C)s3)c2)s1	BRCA1 expr act inconclusive
COc1cc(C(CC(=O)Nc2ccc(Br)cn2)N2Cc3ccccc3C2=O)cc(OC)c1OC (centres undefined)	none (no result: TCR activator, pAkt inh)
CCC(=O)N1CCc2cc(S(=O)(=O)N(C)c3cccc(C)c3)ccc21	none (no result: TCR activator, pAkt inh)
Cc1cccc(NC(=O)CN2c3ccccc3S(=O)(=O)c3ccccc32)c1C	none (no result: TCR activator, BRCA1 expr act, pAkt inh)
O=C(c1ccc(Br)cc1)c1coc2ccc(O)cc12	BRCA1 expr act 11µM
Cc1ccc(CSc2nnc(SCC(=O)N/N=C/c3c(C)nn(-c4ccccc4)c3C)s2)cc1	none
COc1cc(/C=N/NC(=O)c2ccoc2C)cc(OC)c1OC	none
COc1ccccc1/C=C/C=N/n1c(-c2ccccn2)n[nH]c1=S	BRCA1 expr act 11.2µM
